Only some compounds are listed: those with a hit (about 4.4% of all), similar ones and a draw of the others.
p53ts 32C tox: cytotoxicity in p53ts cells at permissive temperature; Potency, µM (series often up to 46.1 µM), for the others: at the highest dose activity change, negative = cytotoxicity, usual class: cytotoxic; AID 924; 0.93% of 130,000 active; H1299-p53A138V at 32C, ATP luminescence viability, 24 h;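 also: 0% = DMSO and -100% = full killing by reference compound; nearly all actives have a fitted effect of over 55% in size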
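ATP-content luminescence (ATPlite) read-out after 24 h compound exposure at 32C in H1299-p53A138V cells (600/well). Tested up to 46 uM. Normalized to DMSO (0%) and 100 uM tamoxifen (100% killing); Hill-fit AC50.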
p53ts 39C kill: cytotoxicity in p53ts cells at nonpermissive temperature; H1299-p53A138V viability at 39C, ATP luminescence, 24 h; Potency, µM (titrated, usually from 46.1 µM), without a hit: at the highest dose activity change, negative = cell killing, usual class: cytotoxic; 1.5% of 130,000 active; AID 902; also: nearly all actives have a fitted effect of over 55% in size
HPGD inh: inhibitors of human 15-hydroxyprostaglandin dehydrogenase (HPGD); P15428; purified HPGD, NADH fluorescence kinetic, PGE2 substrate; Potency, µM, for the others: at the top dose activity change, negative = inhibition, most hits filed as inhibitors; 4.3% of 150,000 active; AID 894; active = well fitted inhibition curve with a large enough effect, not every such curve was filed as active; inconclusive = small, poorly fitted or top-dose-only effect, or another doubt; inactive = no such curve, though single readings can be large or run the other way
Target sequence (P15428 whole entry, looked up): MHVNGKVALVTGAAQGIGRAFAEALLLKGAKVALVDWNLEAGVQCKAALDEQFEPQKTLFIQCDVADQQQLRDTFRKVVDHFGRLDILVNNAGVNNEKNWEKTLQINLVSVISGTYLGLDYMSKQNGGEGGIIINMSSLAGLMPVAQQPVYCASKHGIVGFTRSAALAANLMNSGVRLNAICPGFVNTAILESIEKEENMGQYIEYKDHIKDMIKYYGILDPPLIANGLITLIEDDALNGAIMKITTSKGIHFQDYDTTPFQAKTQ
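NADH formation kinetics: reaction with 30 uM PGE2 and 1 mM NAD+ (final), 20 nM enzyme, Tris-HCl pH 8 with Tween 20, after 15 min compound preincubation at room temperature. Fluorescence change, last versus first of five reads.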
12-hLO inh: blocks human 12-lipoxygenase activity. AID 1452. Potency, µM (top dose mostly 57.1 µM), for inactives: at the top dose activity change, negative = inhibition, actives largely listed as inhibitors. purified 12-hLO, xylenol orange hydroperoxide absorbance. 0.12% of 150,000 active. P18054; also: nearly all actives have a fitted effect of over 55% in size
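Purified human 12hLO (150 nM), preincubated 15 min with compound, then 40 uM arachidonic acid for 30 min, room temperature, Hepes pH 7.0 with 0.01% Triton X-100. Hydroperoxide detected by ferrous iron/xylenol orange; 573/405 nm absorbance ratio gives reaction progress.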
* = called active by the depositor; u = inconclusive; x = no result shown; [ ] = dose if it differs, or a comment. Unless noted, calls follow the shape of the dose curve; as a rule, active = well fitted curve in the direction sought with a large enough effect; inconclusive = small, poorly fitted or top-dose-only effect, or another doubt; inactive = no such curve, though single readings can be large; an effect the other way counts as inactive or inconclusive. Unless noted, % is scaled to controls: 0 for no effect and ±100 for the full control effect; potency is read from the fitted curve at half-maximal effect.

SMILES | p53ts 32C tox | p53ts 39C kill | HPGD inh | 12-hLO inh
Cc1nc2c(C(=O)NCc3ccccc3)cnn2c(C)c1Cc1ccc(F)cc1 | -3.2% | u | x | x
CCOC(=O)c1cccc(NC(=O)CCc2c(C)nn(-c3ccc(N4CCOCC4)nn3)c2C)c1 | -10.7% | -17.9% | x | x
COc1ccc2nc(NC(=O)c3nc(SCc4ccccc4F)ncc3Cl)sc2c1 | 5.4% | -19.7% | x | x
CN(C)c1ccc(/C=N/NC(=O)C(O)(c2ccccc2)c2ccccc2)o1 | x | x | u | -21.9%
Cc1ccc2c(c1)C(c1ccccc1)N(C(=O)c1ccccc1F)CC(=O)N2 (stereo not drawn) | 1.4% | 13.8% | x | x
Cc1cc2c(cc3c(SCC(=O)Nc4ccc(Cl)cc4F)nncn32)o1 | -21.0% | -28.8% | x | x
Clc1ccc2nc(-c3ccccc3)[nH]c2c1 | 10µM* | 12.6µM* | u | -20.7%
CCCCNC(=O)C1COc2ccccc2O1 (stereo not drawn) | 0.4% | 6.2% | 15.8µM* | -3.3%
CCN(CC)CC(=O)Nc1c(C)cc(C(C)(C)C)cc1C | 9.1% | -2.4% | 25.1µM* | 3.8%
COc1ccccc1C(=O)O/N=C(\N)c1ccccc1Cl | x | x | 28.2µM* | -0.2%
CC(=O)N1CCN(c2ccc(NCc3ccc(C)s3)cc2)CC1 | -8.7% | -9.3% | -14.7% | 11.2µM*
CCCCOc1ccc(C(=O)Nc2cccc(-c3nc4cccnc4s3)c2)cc1 | 3.3% | -2.0% | x | x
CC(=O)c1cccc(NC(=O)Cn2nc(C(F)(F)F)c3c2CCC3)c1 | 2.4% | 5.7% | x | x
COc1cccc(/C=N/NC(=O)c2cc3cc([N+](=O)[O-])ccc3s2)c1O | x | x | 28.2µM* | -3.0%
O=C(c1ccccc1NS(=O)(=O)c1ccc(F)cc1)N1CCCC1 | x | x | -0.5% | 2.0%
O=C(NCCN1CCCC1)c1ccc(Cc2nc3ccccc3[nH]2)cc1 | 6.3% | 1.8% | -3.4% | 0.3%
CC(NC(=O)C1CC=CCC1C(=O)O)C1CC2CCC1C2 (stereo not drawn) | 3.9% | 16.5% | 3.0% | -11.8%
COc1cc(N=c2ssnc2Cl)cc(OC)c1OC | -3.1% | 8.1% | 2.24µM* | u
O=C(Nc1ccccn1)c1cc(-c2cccnc2)nc2ccc(Br)cc12 | x | 1.1% | -18.1% | 0.3%
CSc1ccccc1C(=O)NC1CCCC1 | x | x | 20µM* | 4.9%
O=C(NCc1ccncc1)C1COc2ccccc2O1 (stereo not drawn) | x | x | -1.4% | -2.2%
CNc1ccc(Br)cc(C(=O)/C=C/c2cccc(OC)c2OC)c1=O | -0.5% | 15.1% | 14.1µM* | -20.9%
CC1CCCC(C)N1C(=O)c1cc(-c2cccs2)on1 (stereo not drawn) | 4.7% | -13.9% | 14.1µM* | -1.2%
COc1cc2nc(Nc3cccc(F)c3)nc(N)c2cc1OC | 12.0% | u | x | x
O=c1n(Cc2ccc(F)cc2Cl)c2ccccc2c2nc(-c3ccccc3)nn12 | 3.8% | -3.4% | x | x
SMILES | p53ts 32C tox | p53ts 39C kill | HPGD inh | 12-hLO inh
CCOC(=O)C1CCCN(C(=O)c2cc3c(Cl)nc4ccccc4c3s2)C1 (stereo not drawn) | -0.4% | -14.2% | x | x
CC(=O)OCC(=O)NCc1ccc2c(c1)OCO2 | 4.4% | 13.8% | 20µM* | -4.3%
CCC(C)NC(=O)CSc1nc2n[nH]c(C)c2c(=N)n1-c1cc(Cl)ccc1C (stereo not drawn) | u | 12.6µM* | x | x
Nc1c(C(=O)N2CCOCC2)sc(=S)n1-c1ccccc1 | 6.5% | 2.8% | 11.2µM* | 1.2%
S=c1[nH]nc(-c2ccccc2)n1/N=C/c1ccc(-c2ccccc2Cl)o1 | x | x | 3.16µM* | 1.1%
CN(Cc1cc(C(C)(C)C)cc(Br)c1O)Cc1cc(C(C)(C)C)cc(Br)c1O | -6.6%[9.22 µM] | -29.2%[9.22 µM] | -5.7% | -11.3%[11.4 µM]
Cc1ccc2nc(NC(=O)c3cc(=O)c4cc(C)c(C)cc4o3)sc2c1 | 8.4% | 8.1% | x | x
COCCc1nn2c(=O)cc(COC(=O)c3ccc(Br)cc3)nc2s1 | 2.5% | -17.0% | x | x
CCOC(=O)CSc1nc(C)cc(C)c1C#N | x | x | -9.1% | 4.2%
CCOC(=O)c1nn(-c2ccc3c(c2)CCN3C(C)=O)cc1O | 5.01µM* | 3.98µM* | u | -2.6%
O=C(CSc1nc2cc(S(=O)(=O)N3CCOCC3)ccc2o1)NC1CCCc2ccccc21 (stereo not drawn) | 3.0% | -2.0% | 8.91µM* | -11.8%
Cc1cccc(C(=O)Nc2cccc(OC(=O)c3cccc(C)c3)c2)c1 | x | x | -2.8% | -6.0%
Nc1ncnc2c1ncn2CCOc1ccccc1 | -6.6% | -13.7% | -7.3% | 4.6%
Cc1cc(/C=C2/NC(=O)NC2=O)c(C)n1-c1sc2c(c1C#N)CCCC2 | x | x | 17.8µM* | -19.8%
CN(c1ccc(C(=O)NCC2CCCO2)cc1)S(C)(=O)=O (stereo not drawn) | x | x | -27.1% | 6.7%
O=C(CCn1nnc2ccccc21)Nc1nnc(Cc2ccccc2)s1 | -4.5% | 6.8% | 31.6µM* | 1.6%
O=[N+]([O-])c1ccc(O)c(/C=N/Nc2ccccn2)c1 | -21.6% | 5.62µM* | -9.3% | -0.5%
COc1ccccc1C(=O)Oc1ccc(C(C)C)cc1 | x | x | u | -11.1%
COc1ccccc1N=Cc1nc(-c2ccccc2)oc1OC(C)=O | -2.3% | 27.7% | u | -4.5%
CCCCC(=O)Oc1ccc2oc(-c3ccc(OC)cc3)cc(=O)c2c1 | u | 6.31µM* | x | x
COc1ccc(S(=O)(=O)NCCc2csc(-c3cccc(F)c3)n2)cc1OC | 3.0% | -22.2% | x | x
COc1cc(C(=O)Oc2c(CN3CCOCC3)cc(Cl)c3cccnc23)cc(OC)c1OC | u | 12.6µM* | -15.6% | -21.5%
O=Cc1cccn1Cc1ccccc1[N+](=O)[O-] | x | x | -3.9% | -4.7%
O=c1cc(-c2ccccc2F)oc2ccccc12 | -16.4% | -19.0% | 12.6µM* | -0.1%
CCOCCCNC(=S)Nc1ccc(S(N)(=O)=O)cc1 | x | x | 14.1µM* | -1.9%
SMILES | p53ts 32C tox | p53ts 39C kill | HPGD inh | 12-hLO inh
Cc1ccc2[nH]c3c(c2c1)CN(C(=O)CN1CCCc2ccccc21)CC3 | x | x | 22.4µM* | -13.2%
O=c1cc(-c2cccc(O)c2)oc2cc(O)ccc12 | -14.9% | -22.4% | u | -0.6%
O=c1[nH]c(-c2ccccc2O)nc2ccccc12 | x | x | 2.82µM* | x
CN1CCN(C(=O)c2ccc(CSc3ccc(Cl)cc3)cc2)CC1 | x | 0.7% | 8.91µM* | 2.8%
COc1ccc2c(c1)c1nnc(SCC(=O)N3CCCCC3C)nc1n2C (stereo not drawn) | 3.5% | 4.8% | 15.8µM* | -4.8%
COc1cccc2cc(C(=O)N3CCc4ccccc4C3)c(=O)oc12 | -3.3% | -0.8% | 7.94µM* | 1.3%

Screening data: PubChem, National Center for Advancing Translational Sciences (NCATS)
